The values below come from PubChem BioAssay AID743366 (National Center for Advancing Translational Sciences (NCATS), 2014).

Structures are written as SMILES.

This assay in a line: qHTS profiling of inhibitors of Plasmodium falciparum (HB3) proliferation (acoustic dispense). The following applies: P. falciparum HB3 in erythrocytes, SYBR Green, 72 h; at 49.8 µM (top of the series) unless noted. The source says: Plasmodium falciparum is a virulent malarial parasite that kills 1-2 million people worldwide each year. Transmitted by mosquitoes, the sporozoite form of the parasite enters the blood stream to infect hepatocytes, where they become merozoites that infect red blood cells (erythrocytes). Within erythrocytes, merozoites begin a […] cycle of growth and division, after which the parasite is released to infect new red blood cells. Gametocytes, which form within erythrocytes as well, circulate in the bloodstream and are ingested by the mosquito, thereby completing the life cycle. To profile malarial isolates for differential chemical responses and to identify inhibitors of malarial growth, an assay that measures P. falciparum growth and replication within erythrocytes was employed. This assay uses a DNA binding fluorescent dye (SYBR Green) to detect parasite DNA following cell lysis. Because mature erythrocytes lack DNA, only Plasmodium-derived DNA is detected.
The SYBR Green viability assay was adapted from a method described previously (Plouffe et al., 2008). For screening 3 ul culture medium was dispensed into 1536 well black clear bottom plates (Aurora Biotechnologies) using a Multidrop Combi (Thermo Fisher Scientific Inc.), 23 nL of compounds in DMSO were added by an acoustic dispenser (EDC Biosystems), and 5 ul of erythrocytes infected with P. falciparum (0.3% parasitemia, 2.5% hematocrit final concentration) were added. The plates were incubated at 37 C in a humidified incubator in 5% CO2 for 72 h, and 2 ul lysis buffer (20 mM Tris HCl, 10 mM EDTA, 0.16% saponin, 1.6% triton X, 10X SYBR Green I supplied as 10,000X […] by Invitrogen) was added to each well. The plates were mixed for 25 sec with gentle shaking and incubated overnight at room temperature in the dark. The following morning, fluorescence intensity at 485(14) nm excitation and 535(25) nm emission wavelengths was measured on an EnVision (Perkin Elmer) plate reader. Plate reads were normalized relative to the control inhibitor (0.29 uM artemisinin) and vehicle (DMSO) wells present on each plate and then corrected by an algorithm using vehicle-only control plates at the beginning and end of the compound plate stack.
In general terms: Quantitative high-throughput screening tests each substance at several concentrations.
On to `CC(=O)Nc1nnc(S(N)(=O)=O)s1`, for which the activity (normalised, proliferation) worked out at 89.5%.

Regarding `CC=C1C2C=C(C)CC1(N)c1ccc(=O)[nH]c1C2` (stereo unspecified), the activity (normalised, proliferation) is 103%.

With `CC1=C(O)C(=O)C=C2C1=CC=C1[C@@]2(C)CC[C@@]2(C)[C@@H]3C[C@](C)(C(=O)O)CC[C@]3(C)CC[C@]12C`, the activity (normalised, proliferation) is 7.07%.

For `C[C@H]1CCCC=CC2C[C@H](O)C[C@@H]2[C@H](O)C=CC(=O)O1` (stereo partly specified), the activity (normalised, proliferation) is -0.991%.

For the molecule `C[C@]12O[C@H](C[C@@]1(O)C(=O)O)n1c3ccccc3c3c4c(c5c6ccccc6n2c5c31)CNC4=O`, the activity (normalised, proliferation) was determined as 8.93% [at 4.15 µM].

For the molecule `COC1=CC(C)=C[C@@H](C)[C@@H](O)[C@@H](C)CC(C)=CC=C[C@H](OC)[C@H]([C@@H](C)[C@@H](O)[C@H](C)[C@@]2(O)C[C@@H](O)[C@H](C)[C@@H](C(C)C)O2)OC1=O`, the activity (normalised, proliferation) was found to be 0.863%.

As to `CC=C(C)C(=O)N[C@@H](c1ccccc1)[C@@H](O)C(=O)O[C@H]1C[C@@]2(O)[C@@H](OC(=O)c3ccccc3)[C@@H]3[C@]4(OC(C)=O)CO[C@@H]4C[C@H](O)[C@@]3(C)C(=O)[C@H](OC(C)=O)C(=C1C)C2(C)C`, the activity (normalised, proliferation) is 2.88%.

Consider `CN1C(=O)C[C@H](C(=O)N[C@@H](Cc2cnc[nH]2)C(=O)N2CCC[C@@H]2C(N)=O)NC1=O`, for which the activity (normalised, proliferation) amounted to 72.5%.

On to `O=c1[nH]c2ccc(Cl)cc2c(N[C@@H]2CN3CCC2CC3)c1-c1nc2ccccc2[nH]1`, for which the activity (normalised, proliferation) is -0.29%.

Turning to `CC(C)(N)CNC(=O)CC1CCC2(CC1)OOC1(O2)C2CC3CC(C2)CC1C3` (stereo unspecified), the activity (normalised, proliferation) was -0.313%.

`CC(=Cc1csc(C)n1)[C@@H]1C[C@H]2O[C@@H]2CCC[C@H](C)[C@@H](O)[C@@H](C)C(=O)C(C)(C)[C@@H](O)CC(=O)O1`: the activity (normalised, proliferation) turned out to be 10.3%.

As to `O=C(C[C@@H]1NCCC[C@@H]1O)Cn1cnc2ccccc2c1=O`, the activity (normalised, proliferation) is -0.592%.

On to `COC(=O)[C@@]1(OC)C[C@@H]2O[C@@]1(C)n1c3ccccc3c3c4c(c5c6ccccc6n2c5c31)C(=O)N(C)C4`, for which the activity (normalised, proliferation) is -0.375% [at 16.5 µM].

Take `C[C@@H]1C[C@@H]([C@H](O)CC2CC(=O)NC(=O)C2)C(=O)[C@@H](C)C1`: the activity (normalised, proliferation) was found to be 0.071%.

Take `CO[C@H]1CCC(O[C@H]2C[C@H]([C@]3(C)CC[C@]4(C[C@H](O)[C@@H](C)[C@@H]([C@@H](C)C=C(C)C(=O)[C@H](C)C[C@H](C)C(=O)O)O4)O3)O[C@]3(O[C@@H]([C@H]4O[C@@](O)(CO)[C@H](C)C[C@H]4C)C[C@H]3C)[C@H]2C)O[C@H]1C` (stereo partly specified): the activity (normalised, proliferation) is 120%.

With `CC(=O)N(O)CCCP(=O)(O)O`, the activity (normalised, proliferation) is 2.97%.
